Screening results as filed in PubChem.
An excerpt weighted towards active compounds, which were near 10% of everything screened.
JMJD2A Tudor inh: qHTS Assay for Inhibitors of JMJD2A-Tudor Domain | Lysine-specific demethylase 4A (Homo sapiens), O75164 | AlphaScreen JMJD2A-Tudor / H3K4me3 peptide binding | Potency, µM (doses to about 114 µM), without a hit: at the top dose activity change, negative = inhibition, usual class: inhibitors | 390,000 compounds, 4.4% hits; note: potency is the fitted concentration of half-maximal effect; % is set by controls: 0 for no effect and ±100 for the full control effect; nearly all actives have a fitted effect of over 50% in size
BAZ2B block: qHTS Assay for Inhibitors of BAZ2B; Bromodomain adjacent to zinc finger domain protein 2B (Homo sapiens), Q9UIF8; AlphaScreen BAZ2B-H3K14Ac peptide displacement; Potency, µM (titrated, usually from 114 µM), for the others: at the highest dose activity change, negative = inhibition, most hits filed as inhibitors; 360,000 compounds, 4.4% hits; AID 504333, 2011; note: potency is the fitted concentration of half-maximal effect; % is set by controls: 0 for no effect and ±100 for the full control effect; nearly all actives have a fitted effect of over 60% in size
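In this displacement format the biotinylated H3(5-23) peptide acetylated at Lys14 serves as ligand at 50 nM, with BAZ2B at 50 nM in PBS pH 7.4 containing 0.01% Tween-20. Donor and acceptor beads are 10 ug/mL final.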
CtBP-E1A blk: qHTS Assay for Inhibitors of the CtBP/E1A Interaction; CtBP / adenovirus E1A interaction (AlphaScreen); AID 651724, 2012; 340,000 compounds, 0.49% hits; AlphaScreen GST-E1A/His-CtBP binding, 1536-well; hits give low values; activity change, % (concentration not given with the values); in the data active = activity change below about -65%; inconclusive = mostly about -30% to -63%; note: % is set by controls: 0 for no effect and ±100 for the full control effect
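Steps: dispense buffer (Tris pH 8.0, NaCl 300 mM, TCEP 1 mM, BSA, Tween 20); add 5X protein mix (GST-E1A, His-CtBP, 125 nM each); pin 23 nL compound; 2 h at 37 °C, dark; add 5X beads (50 ug/mL); 1 h; read.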
HP1b chromo inh: HTS for Inhibitors of HP1-beta Chromodomain Interactions with Methylated Histone Tails; Chromobox protein homolog 1 (Homo sapiens), P83916; AlphaScreen HP1-beta / biotin-H3K9me3 peptide binding; Potency, µM (titrated, usually from 114 µM), without a hit: at the top dose activity change, negative = inhibition, most hits filed as inhibitors; 390,000 compounds, 0.56% hits; AID 540317, 2011; note: potency is the fitted concentration of half-maximal effect; nearly all actives have a fitted effect of over 70% in size
Target sequence (P83916 whole entry, looked up): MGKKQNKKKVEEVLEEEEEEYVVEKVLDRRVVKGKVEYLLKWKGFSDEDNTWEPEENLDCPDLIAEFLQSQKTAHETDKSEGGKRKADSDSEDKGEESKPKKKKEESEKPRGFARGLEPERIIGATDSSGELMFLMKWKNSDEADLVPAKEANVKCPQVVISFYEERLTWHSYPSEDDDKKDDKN
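AlphaScreen: HP1-beta (50 nM) preformed 30 min with biotin-H3(1-18)K9me3 peptide (50 nM) in PBS pH 7.4, 0.01% Tween-20. Compound added for 30 min at RT, then streptavidin donor/nickel chelate acceptor beads (10 ug/mL) for 30 min.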
Six1-Eya2 inh: qHTS Assay for Inhibitors of the Six1/Eya2 Interaction; AlphaScreen GST-Six1/His-Eya2 binding, biochemical; hits give low values; activity change, % (concentration not given with the values); 360,000 compounds, 0.56% hits; in the data active = activity change below about -65%; inconclusive = mostly about -30% to -63%; note: % is set by controls: 0 for no effect and ±100 for the full control effect
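GST-Six1 + His-Eya2 (5X stock: 250/500 nM); Tris pH 8.0, 300 mM NaCl, 0.05% BSA, 0.02% Tween 20; GSH donor/Ni acceptor beads; 1 h 37 °C dark; AlphaScreen readout.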
G9a block: qHTS Assay for Inhibitors of Histone Lysine Methyltransferase G9a. G9a H3K9 monomethylation, AlphaScreen, 2 h. Potency, µM (top dose mostly 102 µM), for the others: at the highest dose activity, negative = inhibition, most hits filed as inhibitors. 350,000 compounds, 8.8% hits; note: potency is the fitted concentration of half-maximal effect; % is set by controls: 0 for no effect and ±100 for the full control effect; nearly all actives have a fitted effect of over 75% in size
Target sequence (Q96KQ7 913-1193 limits assumed): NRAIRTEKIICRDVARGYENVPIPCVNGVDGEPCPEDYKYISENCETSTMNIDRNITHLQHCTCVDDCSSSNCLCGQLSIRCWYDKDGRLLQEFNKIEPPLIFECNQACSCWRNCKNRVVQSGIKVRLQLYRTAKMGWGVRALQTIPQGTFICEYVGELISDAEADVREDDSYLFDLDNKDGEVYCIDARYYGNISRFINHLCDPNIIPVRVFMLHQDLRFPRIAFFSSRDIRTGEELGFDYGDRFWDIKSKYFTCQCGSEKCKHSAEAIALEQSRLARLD
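AlphaScreen read-out: biotin-H3K9 peptide (500 nM) methylation by 20 nM enzyme with 20 uM SAM, 2 h at room temperature after 15 min compound preincubation; anti-monomethyl H3K9 antibody plus donor/acceptor beads, 10 min dark.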
An asterisk follows results filed as active; ! = repeats disagree; [ ] = remark or other dose. Unless noted, calls come from the whole dose curve; as a rule, active = well fitted inhibition curve with a large enough effect; inconclusive = small, poorly fitted or top-dose-only effect; inactive = no such curve, though single readings can be large or run the other way.

`CN1CC[C@@]2(C)c3cc(OC(=O)Nc4ccccc4)ccc3N(C)[C@@H]12` gave G9a block 15.8µM*.
For C[C@H](CO)N1C[C@H](C)[C@@H](CN(C)Cc2ccc(-c3ccccc3)cc2)Oc2c(NC(=O)c3ccncc3)cccc2C1=O the results were JMJD2A Tudor inh inconclusive, CtBP-E1A blk inconclusive, HP1b chromo inh 3.2% and Six1-Eya2 inh inconclusive.
For COc1cc(/C=C2\C(=O)NC(=O)N(c3ccccc3)C2=O)c([N+](=O)[O-])cc1OC the results were JMJD2A Tudor inh -25.6%, BAZ2B block -24.5%, CtBP-E1A blk 12.8, HP1b chromo inh 1.3%, Six1-Eya2 inh inconclusive and G9a block 10µM*.
Screening COc1cc(CNCCc2ccc3c(c2)OCO3)cc(OC)c1OC returned JMJD2A Tudor inh 0.794µM*, BAZ2B block 56.2µM*, CtBP-E1A blk -7.8, HP1b chromo inh inconclusive, Six1-Eya2 inh -7.7 and G9a block 5.01µM*.
`CSc1cccc(NC(=O)C2CCN(C(=O)c3cnn(-c4ccccc4)c3-n3cccc3)CC2)c1` gave JMJD2A Tudor inh -34.2%, BAZ2B block inconclusive, HP1b chromo inh 1.6% and G9a block inconclusive.
Screening CN(C)c1ccc2c(c1)N=C(c1ccco1)OP2(=S)N1CCOCC1 (centres undefined) returned JMJD2A Tudor inh 79.4µM*, BAZ2B block inconclusive, CtBP-E1A blk 2.4, HP1b chromo inh 11.2µM*, Six1-Eya2 inh -6.5 and G9a block 14.1µM*.
Screening CCCCN1C(=O)/C(=C/c2ccc(N3CCCCCC3)cc2)C(=O)NC1=S returned BAZ2B block inconclusive and G9a block 17.8µM*.
Screening O=C(Cn1cc(C=C2C(=O)NC(=O)NC2=O)c2ccccc21)NCC1CCCO1 (centres undefined) returned JMJD2A Tudor inh -1.1%, BAZ2B block -20.1%, CtBP-E1A blk -2.3, HP1b chromo inh 17.3%, Six1-Eya2 inh -15.9 and G9a block -19.0%.
For COc1ccc(NC(=O)CCS(=O)(=O)c2ccc3c(c2)oc(=O)n3C)cc1OC the results were JMJD2A Tudor inh -7.2%, BAZ2B block -5.8%, CtBP-E1A blk 2.0, HP1b chromo inh 32.1%, Six1-Eya2 inh 8.9 and G9a block 28.6%.
O=C1NC(=O)N(Cc2ccccc2)C(=O)/C1=C/c1cnc(-c2ccccc2)nc1 was read as JMJD2A Tudor inh 79.4µM*, BAZ2B block -33.8%, CtBP-E1A blk 2.7, HP1b chromo inh -6.3%, Six1-Eya2 inh -0.8 and G9a block 10µM*.
Screening C/C(=C/CCC(C)[C@H]1CC[C@@]2(C)C3=C(CC[C@]12C)[C@@]1(C)CCC(=O)C(C)(C)[C@@H]1CC3)C(=O)O (some centres undefined) returned JMJD2A Tudor inh 63.1µM*, BAZ2B block inconclusive, CtBP-E1A blk 1.9, HP1b chromo inh 10.1%, Six1-Eya2 inh 6.4 and G9a block inconclusive.
`CC(C)c1ccc(N=Nc2c(O)[nH]c(=O)[nH]c2=O)cc1` gave JMJD2A Tudor inh inconclusive, BAZ2B block -17.3%, CtBP-E1A blk 0.0, HP1b chromo inh 55.0%, Six1-Eya2 inh 20.6 and G9a block inconclusive.
`CC1(C)C(=O)C=C[C@@]2(C)C1=C(O)C(=O)[C@@]1(C)C2CC[C@@]2(C)C(c3ccoc3)C[C@H]3O[C@@]321` (some centres undefined) gave G9a block -29.3%[2.33 µM].
`CC1(C)[C@@H](O)C[C@H]2[C@](C)(O)[C@@H]3CC[C@H]4[C@@H](O)[C@@]3(C[C@@H](O)[C@@]21O)C[C@@]4(C)O` gave G9a block 29.0%[59 µM].
Screening CC(=O)CC(c1ccccc1[N+](=O)[O-])c1c(O)c2ccccc2oc1=O (centres undefined) returned JMJD2A Tudor inh -8.4%, BAZ2B block -19.3%, CtBP-E1A blk 12.3, HP1b chromo inh 29.7%, Six1-Eya2 inh 7.5 and G9a block 50.1µM*.
For C=CCN1CC[C@]23c4c5ccc(O)c4O[C@H]2C(=O)CC[C@@]3(O)[C@H]1C5 the results were JMJD2A Tudor inh -25.5%, BAZ2B block 35.3%, CtBP-E1A blk 7.1, HP1b chromo inh 19.9%, Six1-Eya2 inh 1.2 and G9a block 39.8µM*!.
`CCc1ccc(-n2c(O)c(C=NCCN(CC)CC)c(=O)[nH]c2=O)cc1` gave JMJD2A Tudor inh -3.1%[57.1 µM], BAZ2B block -37.7%, CtBP-E1A blk -3.7, HP1b chromo inh 49.7%, Six1-Eya2 inh -4.5 and G9a block 5.1%[0.501 µM].
`CCOC(=O)c1ccc(NC(=O)Nc2cc3c(cc2N2CCCCC2)n(CC)c(=O)n3CC)cc1` gave JMJD2A Tudor inh -28.4%, BAZ2B block -33.5%, HP1b chromo inh 5.3% and G9a block inconclusive.
Screening CN1C(=O)/C(=C/c2ccc(N3CCCCCC3)o2)C(=O)NC1=S returned JMJD2A Tudor inh -27.0%, BAZ2B block inconclusive, CtBP-E1A blk 0.1, HP1b chromo inh -13.0%, Six1-Eya2 inh -3.3 and G9a block inconclusive.
Screening COc1ccc(C)cc1NC(=O)N(Cc1ccc2c(c1)OCO2)C1CCN(Cc2ccccc2)CC1 returned JMJD2A Tudor inh inconclusive, BAZ2B block inconclusive, HP1b chromo inh 2.6% and G9a block inconclusive.
For Cc1ccc(OCCOc2cccc(C=C3C(=O)NC(=O)NC3=O)c2)c(C)c1 the results were JMJD2A Tudor inh 35.5µM*, BAZ2B block inconclusive, CtBP-E1A blk 36.2, HP1b chromo inh 67.8%, Six1-Eya2 inh 17.0 and G9a block 28.2µM*.
C[C@H]1CC[C@@]2(NC1)O[C@@H]1C[C@H]3[C@@H]4CC[C@@H]5C[C@@H](O)CC[C@@]5(C)[C@@H]4CC[C@]3(C)[C@@H]1[C@@H]2C was read as G9a block 3.6%[21.5 µM].
Cc1ccc(N2C(=O)NC(=O)/C(=C\c3ccc([N+](=O)[O-])o3)C2=O)cc1 was read as BAZ2B block 20µM* and G9a block 6.31µM*.
`Oc1c(Br)c(Br)c(Br)c(Br)c1Br` gave JMJD2A Tudor inh inconclusive, BAZ2B block 56.2µM*, CtBP-E1A blk -10.9, HP1b chromo inh -22.6%, Six1-Eya2 inh -3.5 and G9a block 5.0%[0.501 µM].
C[N+]12CCC(CC1)C(=C(c1ccccc1)c1ccccc1)C2 was read as JMJD2A Tudor inh -13.2%, BAZ2B block 3.7%, CtBP-E1A blk -1.9, HP1b chromo inh 12.4%, Six1-Eya2 inh 5.0 and G9a block 3.55µM*.
Screening Cc1c(N=Nc2c(O)[nH]c(=S)[nH]c2=O)c(=O)n(-c2ccccc2)n1C returned JMJD2A Tudor inh 12.6µM*, BAZ2B block 4.47µM*, CtBP-E1A blk -93.0*, HP1b chromo inh 26.6%, Six1-Eya2 inh -83.8* and G9a block 2µM*.
